The values below come from PubChem BioAssay.

The subject of test [1] is transactivating tegument protein VP16 (Human herpesvirus 1). In words: compounds suppressing VP16-driven luciferase signal – cell-based, luminescence, single concentration, counter-screen for SRC2 inhibitor project (AID 652007; in the data active means inhibition above about 36%). To be noted: cell-based VP16 transactivation luciferase reporter, at 8.9 µM, active compounds read high. In general terms: A counterscreen serves to expose hits that act by an unwanted route or on another target.

Test [2] addresses Nuclear receptor coactivator 2 (Homo sapiens) (UniProt Q15596). The test is described as follows: inhibition of GAL4-SRC2 driven luciferase expression – cell-based, luminescence, HEK293, triplicate, confirmation (AID 652008).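 Further: 0% = DMSO-treated cells and 100% = Gossypol at 36 µM.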 To be noted: HEK293 GAL4-SRC2 luciferase reporter, at 8.9 µM, active compounds read high. (A reporter such as luciferase makes a cellular process visible.)

Molecules are shown by their SMILES. Calls of active or inactive are those of the source.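 How the source made its calls, unless noted: active means mean inhibition above 46.5%, the solvent-only control mean plus 3 SD; inactive means the rest.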

Chain of Nuclear receptor coactivator 2 (Homo sapiens) (Q15596 whole entry, looked up, the tested form may be a part): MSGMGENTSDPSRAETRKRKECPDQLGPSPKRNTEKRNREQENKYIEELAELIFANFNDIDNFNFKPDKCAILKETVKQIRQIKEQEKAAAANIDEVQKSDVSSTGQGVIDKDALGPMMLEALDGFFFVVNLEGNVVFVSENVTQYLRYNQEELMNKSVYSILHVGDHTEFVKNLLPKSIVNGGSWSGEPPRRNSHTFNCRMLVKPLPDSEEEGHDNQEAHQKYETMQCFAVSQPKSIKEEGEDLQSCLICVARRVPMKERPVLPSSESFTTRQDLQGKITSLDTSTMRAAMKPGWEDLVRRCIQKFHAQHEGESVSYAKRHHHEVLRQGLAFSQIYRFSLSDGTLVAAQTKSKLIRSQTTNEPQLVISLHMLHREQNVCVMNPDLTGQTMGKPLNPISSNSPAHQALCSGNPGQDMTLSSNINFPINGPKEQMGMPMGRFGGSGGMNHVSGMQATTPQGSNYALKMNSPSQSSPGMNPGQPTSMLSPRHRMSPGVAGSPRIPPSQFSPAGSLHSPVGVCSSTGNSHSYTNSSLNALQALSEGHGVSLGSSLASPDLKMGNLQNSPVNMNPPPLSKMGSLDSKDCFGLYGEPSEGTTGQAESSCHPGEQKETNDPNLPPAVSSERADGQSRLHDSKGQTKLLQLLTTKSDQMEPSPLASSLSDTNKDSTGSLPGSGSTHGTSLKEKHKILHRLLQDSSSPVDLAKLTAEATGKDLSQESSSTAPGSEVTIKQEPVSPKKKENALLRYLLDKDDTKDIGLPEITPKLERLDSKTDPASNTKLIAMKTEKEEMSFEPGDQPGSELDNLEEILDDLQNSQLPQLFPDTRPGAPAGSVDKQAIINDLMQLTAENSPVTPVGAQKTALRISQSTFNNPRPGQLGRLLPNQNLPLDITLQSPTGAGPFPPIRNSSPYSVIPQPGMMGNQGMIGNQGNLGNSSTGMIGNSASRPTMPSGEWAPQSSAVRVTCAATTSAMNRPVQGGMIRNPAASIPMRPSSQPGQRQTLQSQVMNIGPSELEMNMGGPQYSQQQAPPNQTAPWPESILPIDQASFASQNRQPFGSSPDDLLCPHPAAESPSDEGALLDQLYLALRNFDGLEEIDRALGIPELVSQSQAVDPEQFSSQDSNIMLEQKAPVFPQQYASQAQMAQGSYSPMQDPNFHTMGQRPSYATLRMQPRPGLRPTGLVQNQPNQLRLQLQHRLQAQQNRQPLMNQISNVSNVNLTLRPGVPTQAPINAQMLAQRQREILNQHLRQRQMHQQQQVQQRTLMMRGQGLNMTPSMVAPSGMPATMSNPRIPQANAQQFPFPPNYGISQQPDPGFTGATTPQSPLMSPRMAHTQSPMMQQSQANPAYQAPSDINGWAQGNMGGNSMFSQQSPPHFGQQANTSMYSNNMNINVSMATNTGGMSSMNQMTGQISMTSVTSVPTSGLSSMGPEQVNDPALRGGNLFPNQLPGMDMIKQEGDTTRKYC

Regarding `CCn1c(Cl)c(C=O)s/c1=N\S(=O)(=O)c1ccccc1`, the inhibition was 59.6% (active) in test [1] and 16% (inactive) in test [2].
For the compound `CC(=O)N1CCCc2cc(S(=O)(=O)N3CCCC(C(=O)NCc4ccccc4Cl)C3)ccc21` (configuration not stated), the values for the inhibition in test [1] and in test [2] were 24.9% (inactive) and 21.1% (inactive), respectively.
Turning to `COc1ccc(N2CCN(C3CCCN(S(=O)(=O)c4ccc(C)cc4C)C3)CC2)cc1` (configuration not stated), the inhibition is -13% (inactive) in test [1] and 29.6% (inactive) in test [2].
Turning to `Cc1nc(-c2ccc(NC(=O)c3ccco3)cc2)cs1`, the results for the inhibition in test [1] and in test [2] were 18.9% (inactive) and 60.4% (active), respectively.
The like results for `Cc1cc(C(=O)COC(=O)c2ccc(O)cc2O)c(C)n1-c1ccc(OC(F)F)cc1` were, in that order, 12.6% (inactive) and 35.1% (inactive).
The like results for `CCN(CC)CCNC(=O)c1ccc(NC(=O)c2ccc(S(=O)(=O)N3CCCC3)cc2)cc1` were, in that order, -4.61% (inactive) and -8.26% (inactive).
Consider `COC(=O)CCCNC(=O)CCc1nnc(-c2ccc(-c3ccccc3)cc2)o1`, for which the figures for the inhibition in test [1] and in test [2] were 34% (inactive) and 62.8% (active), respectively.
The like results for `COc1ccc(C(=O)N/N=C\c2coc3ccc(Cl)cc3c2=O)cc1` were, in that order, 3.52% (inactive) and 5.31% (inactive).
The corresponding values for `Cc1ccc2sc(N(CCCN(C)C)C(=O)CCS(=O)(=O)c3ccccc3)nc2c1C` are 1.51% (inactive) and 27.7% (inactive).
The like results for `COc1ccc(-c2ncncc2-c2csc(C)n2)c(O)c1` were, in that order, -10.8% (inactive) and -21.2% (inactive).
For `Cc1cnc(NC(=O)COc2ccccc2Cl)s1`, the values for the inhibition in test [1] and in test [2] were -10.5% (inactive) and 18.8% (inactive), respectively.
For the compound `COc1ccc([N+](=O)[O-])c(S(=O)(=O)c2ccc(Cl)cc2)n1`, the inhibition in test [1] is 8.89% (inactive); in test [2] it was 52.3% (active).
The corresponding values for `N#CC1CCCc2c1[nH]c1ccc([N+](=O)[O-])cc21` (configuration not stated) are -27% (inactive) and -16.7% (inactive).
As to `CS(=O)(=O)Nc1cccc(NC(=O)C2Cc3c(-c4cccc(F)c4)ccnc3O2)c1` (configuration not stated), the inhibition was 21.8% (inactive) in test [1] and 36.3% (inactive) in test [2].
The like results for `CN1CCN(S(=O)(=O)c2cccc(C(=O)Nc3ccc(Br)cc3Br)c2)CC1` were, in that order, 12.2% (inactive) and 12.1% (inactive).
The like results for `O=[N+]([O-])c1cccc(NC(=S)Nc2nc(-c3ccc(Cl)cc3Cl)cs2)c1` were, in that order, -15.8% (inactive) and 9.75% (inactive).
Consider `CCOC(=O)c1c(NC(=O)c2cnn3c2NC(c2cccc(OC)c2)CC3C(F)(F)F)sc2c1CCCC2` (configuration not stated), for which the inhibition in test [1] was 16.7% (inactive); in test [2], -21.9% (inactive).
The corresponding values for `CCC1CSC(Nc2ccc(C(=O)/C=C/c3ccc(OC)c(OC)c3)cc2)=N1` (configuration not stated) are 12.8% (inactive) and 39.9% (inactive).
For `CCNC(=O)NC(=O)COC(=O)CCCSc1nc2ccccc2s1`, the inhibition in test [1] is 5% (inactive); in test [2] it was 24.9% (inactive).
Consider `Cc1ccc(-c2nc(-c3ccccn3)no2)cc1Cl`, for which the inhibition in test [1] is 11.8% (inactive); in test [2] it was 34% (inactive).
As to `CCCCC(=O)NC(c1ccccc1OC)c1ccc2cccnc2c1O` (configuration not stated), the inhibition is -16.1% (inactive) in test [1] and 28.1% (inactive) in test [2].
With `C=C1C(=O)[C@]23C[C@H]1CC[C@H]2[C@]1(C)CCC[C@@](C)(C(=O)OC)[C@H]1C[C@@H]3O`, the inhibition in test [1] is 77.6% (active); in test [2] it was 90.4% (active).
The like results for `CCN(CC)S(=O)(=O)c1cccc(C(=O)N/N=C/c2cccc(O)c2O)c1` were, in that order, -46.8% (inactive) and -7.21% (inactive).
For the compound `CC(=O)Nc1cccc(-c2cc(NC(C)=O)c3ncc(-c4ccccc4)n3c2)c1`, the inhibition in test [1] was -11.4% (inactive); in test [2], 2.68% (inactive).
The corresponding values for `CC(C)(C)c1nn(-c2ccccc2)c2[nH]c(=O)c(CNc3ccc4c(c3)OCCO4)cc12` are -7.89% (inactive) and 3.22% (inactive).
As for `Cc1cc(C2=NNC(=NC3CC3)SC2)c(C)n1-c1ccccc1`, the figures for the inhibition in test [1] and in test [2] were 83.2% (active) and 96.4% (active), respectively.
The like results for `CCOC(=O)COc1ccc(S(=O)(=O)N2CCN(c3ccc(OC)cc3)CC2)cc1` were, in that order, 3.67% (inactive) and -1.53% (inactive).
Consider `COc1ccc2c(c1)CCCN2C(=O)C1CCCN(S(=O)(=O)c2ccc(C(C)(C)C)cc2)C1` (configuration not stated), for which the values for the inhibition in test [1] and in test [2] were -3.95% (inactive) and 15.7% (inactive), respectively.
`O=C(Nc1nccs1)c1cc2c(s1)CCCCC2`: the inhibition in test [1] was 0.43% (inactive); in test [2] it was 38.7% (inactive).
The like results for `CC(=O)n1cc(N(C(=O)CCl)c2ccccc2)c2ccccc21` were, in that order, 51.8% (active) and 50.5% (active).
`Cc1ccc(C)c(OCc2ccc(C(=O)Nc3ccc([N+](=O)[O-])cn3)o2)c1`: the inhibition in test [1] is 8.86% (inactive); in test [2], 35.9% (inactive).
The like results for `Cc1cc(C)c2c3c(sc2n1)C(=O)N(c1ccccc1C)CC(=O)N3` were, in that order, 4.42% (inactive) and 5.22% (inactive).
The corresponding values for `COc1cccc(/C=N/NC(=O)c2cc(-c3ccccn3)nc3ccccc23)c1O` are 9.38% (inactive) and 19.8% (inactive).
The like results for `COC(=O)[C@]12C[C@H](CC(=O)N3CCCCC3)C(=O)N(Cc3ccco3)C1=C[C@H](C(C)C)O[C@@H]2C1CC1` were, in that order, -5.52% (inactive) and -14.3% (inactive).
Turning to `Cc1ccc(C(=O)Nc2ncc([N+](=O)[O-])s2)cc1`, the inhibition in test [1] was -7.15% (inactive); in test [2], 57.7% (active).
The corresponding values for `CCOc1ccc(CN2CCNC(=O)C2CC(=O)NCCc2cnccn2)cc1` (configuration not stated) are 10.4% (inactive) and -23.9% (inactive).

For orientation: inhibition means the drop in the measured response relative to a control, in per cent.
